Our source for the inhibition values is ChEMBL document CHEMBL1961873, “Compounds: GSK PKIS; Assays: Nanosyn kinase panel” (2012).

Test [1] deals with Sphingosine kinase 1 (Homo sapiens) (UniProt Q9NYA1). The following applies: at 1 µM.
Test [2] has as its target T1, Sphingosine kinase 2 (Homo sapiens) (UniProt Q9NRA0).
T1 sequence (whole entry): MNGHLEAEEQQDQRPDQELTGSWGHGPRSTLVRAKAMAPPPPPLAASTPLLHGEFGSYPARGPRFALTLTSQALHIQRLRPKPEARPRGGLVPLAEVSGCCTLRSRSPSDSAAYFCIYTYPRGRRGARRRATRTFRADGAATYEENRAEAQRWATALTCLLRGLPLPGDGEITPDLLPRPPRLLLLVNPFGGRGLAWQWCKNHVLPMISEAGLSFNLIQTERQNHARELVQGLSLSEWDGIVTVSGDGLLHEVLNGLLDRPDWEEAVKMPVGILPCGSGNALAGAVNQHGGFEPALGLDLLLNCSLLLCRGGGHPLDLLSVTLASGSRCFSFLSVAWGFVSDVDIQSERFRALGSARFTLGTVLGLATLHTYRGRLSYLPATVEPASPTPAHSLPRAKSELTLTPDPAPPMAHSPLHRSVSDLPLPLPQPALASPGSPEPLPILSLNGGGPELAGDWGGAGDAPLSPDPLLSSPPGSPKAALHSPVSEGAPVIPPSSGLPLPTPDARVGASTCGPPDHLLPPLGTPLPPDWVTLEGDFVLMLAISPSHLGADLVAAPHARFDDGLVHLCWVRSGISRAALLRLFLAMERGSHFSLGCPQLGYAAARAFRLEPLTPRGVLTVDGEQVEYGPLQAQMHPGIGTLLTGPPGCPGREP
The following applies: at 0.1 µM.

Test [3] concerns the target T1, Sphingosine kinase 2 (Homo sapiens). The following applies: at 1 µM.
In test [4] the target is Casein kinase II subunit alpha (Homo sapiens) (UniProt P68400). The following applies: at 0.1 µM.
Chain of Casein kinase II subunit alpha (Homo sapiens) (P68400 whole entry, looked up): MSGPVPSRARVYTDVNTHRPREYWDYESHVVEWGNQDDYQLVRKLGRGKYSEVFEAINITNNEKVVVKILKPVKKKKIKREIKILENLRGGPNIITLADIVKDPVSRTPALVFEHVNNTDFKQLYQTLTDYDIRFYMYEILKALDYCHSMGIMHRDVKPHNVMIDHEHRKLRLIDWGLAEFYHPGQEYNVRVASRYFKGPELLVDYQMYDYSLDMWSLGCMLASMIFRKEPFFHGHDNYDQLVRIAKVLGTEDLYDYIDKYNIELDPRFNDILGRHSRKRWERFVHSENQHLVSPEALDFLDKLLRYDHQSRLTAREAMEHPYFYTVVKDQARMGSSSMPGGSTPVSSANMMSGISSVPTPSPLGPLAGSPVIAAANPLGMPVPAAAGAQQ
Test [5] has the same target. Particulars: at 1 µM.
The target in test [6] is T2, Inhibitor of nuclear factor kappa-B kinase subunit alpha (Homo sapiens) (UniProt O15111).
T2 sequence (whole entry): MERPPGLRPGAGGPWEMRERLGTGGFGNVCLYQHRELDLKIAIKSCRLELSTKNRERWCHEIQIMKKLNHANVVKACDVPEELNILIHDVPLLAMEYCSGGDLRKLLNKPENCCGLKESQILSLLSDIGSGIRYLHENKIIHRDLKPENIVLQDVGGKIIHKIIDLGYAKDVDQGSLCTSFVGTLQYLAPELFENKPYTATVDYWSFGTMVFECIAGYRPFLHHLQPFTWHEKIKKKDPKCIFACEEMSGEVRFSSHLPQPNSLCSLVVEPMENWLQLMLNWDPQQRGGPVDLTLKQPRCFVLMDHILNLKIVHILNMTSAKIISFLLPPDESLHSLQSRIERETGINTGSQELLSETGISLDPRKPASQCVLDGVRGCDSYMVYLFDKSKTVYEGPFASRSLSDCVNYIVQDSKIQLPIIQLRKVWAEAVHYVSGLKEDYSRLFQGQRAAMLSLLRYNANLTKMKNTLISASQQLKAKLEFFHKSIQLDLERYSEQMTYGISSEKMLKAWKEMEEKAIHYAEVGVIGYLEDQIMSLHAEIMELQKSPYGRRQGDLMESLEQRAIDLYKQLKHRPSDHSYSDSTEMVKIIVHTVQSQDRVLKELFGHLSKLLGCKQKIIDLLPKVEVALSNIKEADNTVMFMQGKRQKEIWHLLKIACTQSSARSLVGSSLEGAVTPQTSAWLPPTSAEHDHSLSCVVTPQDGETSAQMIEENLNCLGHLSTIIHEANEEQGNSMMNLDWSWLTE
Particulars: at 0.1 µM.

The target in test [7] is T2, Inhibitor of nuclear factor kappa-B kinase subunit alpha (Homo sapiens). The following applies: at 1 µM.
The target of test [8] is T3, Inhibitor of nuclear factor kappa-B kinase subunit beta (Homo sapiens) (UniProt O14920).
T3 sequence (whole entry): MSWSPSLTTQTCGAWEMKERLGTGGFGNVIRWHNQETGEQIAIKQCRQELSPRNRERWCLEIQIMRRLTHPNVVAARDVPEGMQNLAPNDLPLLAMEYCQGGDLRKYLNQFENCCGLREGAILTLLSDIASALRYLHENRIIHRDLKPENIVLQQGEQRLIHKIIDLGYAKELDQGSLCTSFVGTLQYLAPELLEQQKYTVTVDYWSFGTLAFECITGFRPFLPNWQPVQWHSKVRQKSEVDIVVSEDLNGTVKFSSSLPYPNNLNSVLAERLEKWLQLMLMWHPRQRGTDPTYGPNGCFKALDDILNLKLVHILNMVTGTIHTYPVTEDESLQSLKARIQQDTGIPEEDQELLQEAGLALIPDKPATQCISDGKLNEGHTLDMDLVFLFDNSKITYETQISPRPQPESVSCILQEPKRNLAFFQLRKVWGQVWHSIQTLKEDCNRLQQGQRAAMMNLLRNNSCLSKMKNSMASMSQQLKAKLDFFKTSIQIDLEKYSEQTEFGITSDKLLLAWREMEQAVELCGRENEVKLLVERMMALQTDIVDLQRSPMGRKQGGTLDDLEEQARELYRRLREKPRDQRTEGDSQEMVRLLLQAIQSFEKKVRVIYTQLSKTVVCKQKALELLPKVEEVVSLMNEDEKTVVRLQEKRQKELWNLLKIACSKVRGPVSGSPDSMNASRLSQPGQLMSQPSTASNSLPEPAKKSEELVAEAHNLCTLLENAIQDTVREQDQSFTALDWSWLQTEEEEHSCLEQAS
The following applies: at 0.1 µM.

Test [9] has as its target T3, Inhibitor of nuclear factor kappa-B kinase subunit beta (Homo sapiens). Particulars: at 1 µM.
Test [10] concerns the target T4, Inhibitor of nuclear factor kappa-B kinase subunit epsilon (Homo sapiens) (UniProt Q14164).
T4 sequence (whole entry): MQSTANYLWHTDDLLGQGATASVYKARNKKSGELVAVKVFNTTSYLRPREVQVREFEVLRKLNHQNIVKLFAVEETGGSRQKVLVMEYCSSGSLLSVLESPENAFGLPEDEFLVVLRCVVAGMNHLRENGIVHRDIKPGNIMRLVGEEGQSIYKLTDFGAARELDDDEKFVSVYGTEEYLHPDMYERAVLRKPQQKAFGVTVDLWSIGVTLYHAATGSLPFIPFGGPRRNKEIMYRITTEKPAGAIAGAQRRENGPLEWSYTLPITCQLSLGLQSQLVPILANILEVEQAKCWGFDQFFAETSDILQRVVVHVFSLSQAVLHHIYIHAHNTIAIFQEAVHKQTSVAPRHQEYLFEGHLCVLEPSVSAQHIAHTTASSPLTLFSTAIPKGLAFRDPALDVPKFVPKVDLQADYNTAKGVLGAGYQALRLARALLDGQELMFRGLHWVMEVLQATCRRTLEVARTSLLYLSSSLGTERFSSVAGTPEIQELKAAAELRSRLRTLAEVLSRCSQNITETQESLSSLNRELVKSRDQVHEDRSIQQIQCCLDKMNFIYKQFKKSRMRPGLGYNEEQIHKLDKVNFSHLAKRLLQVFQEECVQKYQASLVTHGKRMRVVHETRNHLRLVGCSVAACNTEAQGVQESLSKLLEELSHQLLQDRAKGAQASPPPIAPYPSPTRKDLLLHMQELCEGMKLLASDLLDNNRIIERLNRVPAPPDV
Particulars: at 0.1 µM.

The target in test [11] is T4, Inhibitor of nuclear factor kappa-B kinase subunit epsilon (Homo sapiens). Particulars: at 1 µM.
Test [12] concerns the target T5, Serine/threonine-protein kinase Nek1 (Homo sapiens) (UniProt Q96PY6).
T5 sequence (whole entry): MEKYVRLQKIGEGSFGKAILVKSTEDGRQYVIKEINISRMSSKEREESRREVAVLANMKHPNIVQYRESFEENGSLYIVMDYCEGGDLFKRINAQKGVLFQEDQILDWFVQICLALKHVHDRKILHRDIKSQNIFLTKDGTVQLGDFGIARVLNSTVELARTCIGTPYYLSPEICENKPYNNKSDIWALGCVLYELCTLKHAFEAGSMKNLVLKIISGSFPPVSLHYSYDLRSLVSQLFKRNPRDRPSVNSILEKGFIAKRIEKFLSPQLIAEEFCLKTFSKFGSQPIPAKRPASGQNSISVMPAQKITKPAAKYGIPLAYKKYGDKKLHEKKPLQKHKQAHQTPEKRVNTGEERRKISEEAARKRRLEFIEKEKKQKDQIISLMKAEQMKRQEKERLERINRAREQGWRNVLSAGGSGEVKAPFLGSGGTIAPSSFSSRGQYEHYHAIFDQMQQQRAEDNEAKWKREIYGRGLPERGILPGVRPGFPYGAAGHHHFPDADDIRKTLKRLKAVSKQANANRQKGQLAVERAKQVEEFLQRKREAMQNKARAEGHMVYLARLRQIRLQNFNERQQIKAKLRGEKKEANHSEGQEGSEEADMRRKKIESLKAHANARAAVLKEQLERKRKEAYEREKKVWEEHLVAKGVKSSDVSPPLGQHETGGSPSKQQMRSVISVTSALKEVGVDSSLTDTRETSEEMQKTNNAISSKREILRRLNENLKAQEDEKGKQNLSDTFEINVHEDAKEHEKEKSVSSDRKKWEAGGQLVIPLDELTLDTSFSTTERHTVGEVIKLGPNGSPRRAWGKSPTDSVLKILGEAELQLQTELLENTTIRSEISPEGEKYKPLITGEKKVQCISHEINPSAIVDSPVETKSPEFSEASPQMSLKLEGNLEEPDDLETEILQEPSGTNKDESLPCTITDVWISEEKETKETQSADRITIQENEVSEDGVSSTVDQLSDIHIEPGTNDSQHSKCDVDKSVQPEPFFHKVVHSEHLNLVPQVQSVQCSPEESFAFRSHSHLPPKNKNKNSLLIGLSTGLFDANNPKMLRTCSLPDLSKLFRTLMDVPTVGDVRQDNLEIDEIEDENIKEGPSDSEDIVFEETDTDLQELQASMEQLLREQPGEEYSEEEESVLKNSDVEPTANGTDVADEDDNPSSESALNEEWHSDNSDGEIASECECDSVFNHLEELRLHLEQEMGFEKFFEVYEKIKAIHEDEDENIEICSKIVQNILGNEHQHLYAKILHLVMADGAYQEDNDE
Particulars: at 0.1 µM.

The target of test [13] is T5, Serine/threonine-protein kinase Nek1 (Homo sapiens). The following applies: at 1 µM.
The target of test [14] is T6, Serine/threonine-protein kinase Nek2 (Homo sapiens) (UniProt P51955).
T6 sequence (whole entry): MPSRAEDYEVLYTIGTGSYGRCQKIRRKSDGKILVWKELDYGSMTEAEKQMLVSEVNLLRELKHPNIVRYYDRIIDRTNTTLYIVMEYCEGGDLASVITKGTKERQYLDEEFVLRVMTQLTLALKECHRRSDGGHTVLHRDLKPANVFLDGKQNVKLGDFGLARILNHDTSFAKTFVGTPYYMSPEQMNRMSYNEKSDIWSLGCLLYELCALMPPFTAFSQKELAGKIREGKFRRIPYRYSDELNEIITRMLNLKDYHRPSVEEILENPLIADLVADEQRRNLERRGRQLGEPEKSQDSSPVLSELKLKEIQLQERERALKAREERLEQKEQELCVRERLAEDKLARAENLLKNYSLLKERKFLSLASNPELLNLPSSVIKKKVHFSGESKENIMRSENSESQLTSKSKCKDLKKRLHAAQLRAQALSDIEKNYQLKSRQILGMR
Particulars: at 0.1 µM.

Test [15] concerns the target T6, Serine/threonine-protein kinase Nek2 (Homo sapiens). Particulars: at 1 µM.
The target of test [16] is Serine/threonine-protein kinase Nek6 (Homo sapiens) (UniProt Q9HC98). The following applies: at 0.1 µM.
Chain of Serine/threonine-protein kinase Nek6 (Homo sapiens) (Q9HC98 whole entry): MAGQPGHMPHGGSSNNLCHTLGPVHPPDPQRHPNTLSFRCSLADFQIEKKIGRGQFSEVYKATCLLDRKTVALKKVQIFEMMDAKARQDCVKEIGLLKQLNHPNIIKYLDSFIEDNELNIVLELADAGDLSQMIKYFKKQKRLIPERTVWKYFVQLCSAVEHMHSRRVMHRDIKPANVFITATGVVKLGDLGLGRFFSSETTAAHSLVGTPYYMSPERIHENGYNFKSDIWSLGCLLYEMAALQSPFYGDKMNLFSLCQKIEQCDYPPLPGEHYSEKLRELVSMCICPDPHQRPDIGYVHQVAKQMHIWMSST
Test [17] has the same target. The following applies: at 1 µM.
Test [18] addresses Serine/threonine-protein kinase Nek7 (Homo sapiens) (UniProt Q8TDX7). Particulars: at 0.1 µM.
The target is the same in test [19]. The following applies: at 1 µM.
In test [20] the target is T7, Serine/threonine-protein kinase Nek9 (Homo sapiens) (UniProt Q8TD19).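 Further: reported value is the mean percent inhibition of NEK9.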
T7 sequence (whole entry): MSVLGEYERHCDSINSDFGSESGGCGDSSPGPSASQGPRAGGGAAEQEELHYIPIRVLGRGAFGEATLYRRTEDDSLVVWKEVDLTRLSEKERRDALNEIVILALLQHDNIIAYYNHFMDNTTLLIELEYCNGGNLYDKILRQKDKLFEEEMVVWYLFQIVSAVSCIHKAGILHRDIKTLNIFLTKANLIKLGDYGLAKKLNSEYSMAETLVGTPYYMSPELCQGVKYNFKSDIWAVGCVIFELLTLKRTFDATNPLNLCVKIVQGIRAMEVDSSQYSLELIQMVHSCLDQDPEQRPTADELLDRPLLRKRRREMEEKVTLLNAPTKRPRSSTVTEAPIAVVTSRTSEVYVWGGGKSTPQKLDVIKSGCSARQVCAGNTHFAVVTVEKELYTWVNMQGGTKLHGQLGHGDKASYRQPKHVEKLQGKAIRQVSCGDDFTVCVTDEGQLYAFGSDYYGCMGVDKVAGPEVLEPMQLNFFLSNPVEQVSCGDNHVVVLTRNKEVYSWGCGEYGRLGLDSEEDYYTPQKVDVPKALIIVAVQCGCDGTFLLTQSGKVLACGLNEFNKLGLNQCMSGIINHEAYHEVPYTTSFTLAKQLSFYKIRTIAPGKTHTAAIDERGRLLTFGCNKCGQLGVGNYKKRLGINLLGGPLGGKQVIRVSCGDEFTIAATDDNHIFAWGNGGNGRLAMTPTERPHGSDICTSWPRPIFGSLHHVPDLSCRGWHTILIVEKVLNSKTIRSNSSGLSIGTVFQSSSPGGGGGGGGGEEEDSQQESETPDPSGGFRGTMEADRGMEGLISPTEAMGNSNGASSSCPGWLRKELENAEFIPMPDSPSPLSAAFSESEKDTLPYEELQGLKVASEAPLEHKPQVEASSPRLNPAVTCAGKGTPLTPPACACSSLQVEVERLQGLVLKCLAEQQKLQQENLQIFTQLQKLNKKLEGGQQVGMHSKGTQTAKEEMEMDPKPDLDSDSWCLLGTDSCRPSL
The following applies: at 0.1 µM.

Broadly, the inhibition is the change of the read-out against control, counted positive when it falls.

Chain of Serine/threonine-protein kinase Nek7 (Homo sapiens) (Q8TDX7 whole entry, looked up): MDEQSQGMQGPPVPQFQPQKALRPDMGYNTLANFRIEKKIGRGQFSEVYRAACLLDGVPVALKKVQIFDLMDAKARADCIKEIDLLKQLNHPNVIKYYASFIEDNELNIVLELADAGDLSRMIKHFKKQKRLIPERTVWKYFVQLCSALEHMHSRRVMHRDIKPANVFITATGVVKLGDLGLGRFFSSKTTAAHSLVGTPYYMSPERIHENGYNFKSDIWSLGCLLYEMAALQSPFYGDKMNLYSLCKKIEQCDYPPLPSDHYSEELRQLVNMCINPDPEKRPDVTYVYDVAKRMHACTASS
Chain of Sphingosine kinase 1 (Homo sapiens) (Q9NYA1 whole entry): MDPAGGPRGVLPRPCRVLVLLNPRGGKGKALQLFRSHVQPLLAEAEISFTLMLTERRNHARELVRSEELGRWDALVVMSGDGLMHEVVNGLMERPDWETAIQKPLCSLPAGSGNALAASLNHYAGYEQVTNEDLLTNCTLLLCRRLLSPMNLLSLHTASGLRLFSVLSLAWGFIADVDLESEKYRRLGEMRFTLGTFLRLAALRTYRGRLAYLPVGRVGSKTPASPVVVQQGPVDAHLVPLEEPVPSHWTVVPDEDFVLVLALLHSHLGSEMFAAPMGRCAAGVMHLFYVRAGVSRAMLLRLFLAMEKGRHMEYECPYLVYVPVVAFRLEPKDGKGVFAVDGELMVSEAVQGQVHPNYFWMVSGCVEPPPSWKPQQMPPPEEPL

Consider `Nc1ncc(-c2cccc(S(N)(=O)=O)c2)c2scc(-c3ccc(F)c(Cl)c3)c12`, for which the inhibition in test [1] is -4.57%; in test [2], -1.05%; in test [3], 0.43%; in test [4], 9.52%; in test [5], 3.4%; in test [6] it was -2.46%. The inhibition in test [7] was -3.58%; in test [8] it was 3%; in test [9], 5.65%; in test [10] it was 7.15%; in test [11] it was 6.28%; in [12], 1.83%. The inhibition in [13] amounted to 3.98%; in test [14], 4.7%; in test [15], 4.74%; in test [16] it was 2.28%; in test [17], 3.81%; in test [18] it was 3.41%. In addition, the inhibition was -0.15% in test [19] and 5.04% in test [20].
